“And” between values parts separate entries of the source, which are not always exact repeats. Equal values may be shown once. Results filed as inconclusive are left out. Where a call stands in place of a potency, no number is given. A structure can be active in one record and inactive in another. The source made the active and inactive calls. The call rests on the fitted dose curve; in most records, active means well fitted cell-killing curve with a large enough effect in the repeat runs; inconclusive means weak or mixed curves, or effect the other way; inactive means flat fitted curve, though single readings scatter.
Test: qHTS assay to identify small molecule antagonists of the androgen receptor (AR) signaling pathway using the MDA cell line in the presence of 0.5 nM R1881 - cell viability counter screen (AID 1259242); further: nearly all actives have a fitted effect of over 45% in size
Conditions: MDA-kb2 viability, CellTiter-Fluor protease fluorescence, 16 h; series mostly up to 92.4 µM; viability change, negative = cytotoxic: at the top concentration
Description: U.S. Tox21 Program National Center for Advancing Translational Sciences [NCATS] NIH Chemical Genomics Center [NCGC] U.S. Environmental Protection Agency [EPA] National Institutes of Environmental Health Sciences [NIEHS] National Toxicology Program [NTP] U.S. Food and Drug Administration [FDA] Tox21 Assay Overview: Androgen receptor (AR) is an important member of the nuclear receptor family. Its signaling plays a critical role in AR-dependent prostate cancer and other androgen related diseases. Considerable attention has been given in the past decades to develop methods to study and screen for the environmental chemicals that have the potential to interfere with metabolic homeostasis, reproduction, developmental and behavioral functions. Therefore AR binding assay for screening androgen antagonists can be used to identify potential endocrine disruptors. MDA-kb2 cells (from ATCC, deposited by Wilson et al.) were used to screen for AR inhibitors against Tox21 compound libraries. These cells are human breast carcinoma cells that were stably transfected with a luciferase reporter gene under control of the MMTV promoter that contains response elements for both androgen receptor (AR) and glucocorticoid receptor (GR). The current screening for identification of AR inhibitors against Tox21 libraries used lower concentration of (0.5 nM) R1881 as a stimulator. The cytotoxicity of the Tox21 compound libraries against MDA-kb2 cell line was tested by measuring live-cell protease activity using CellTiter-Fluor assay in the same wells.
Tox21 Assay Protocol Summary: MDA-kb2 cells (cells cultured without CO2) were dispensed at 3,000 cells/well in 4 uL of culture medium into white wall/solid-bottom 1536-well plates (Corning Life Sciences, Corning, NY) using a Multidrop Combi (ThermoFisher Scientific, Waltham, MA) dispenser. After the assay plates were incubated at a 37C and 0% CO2 for 5 hr, 23 nL of compounds dissolved in DMSO, positive controls or DMSO only was transferred to the assay plate by a Pintool station (Kalypsys, San Diego, CA). The transfer of compounds was followed by the addition of 1 uL of 0.5 nM (final concentration) agonist (R1881)/culture medium using a Flying Reagent Dispenser (FRD, Aurora Discovery, San Diego, CA). The plates were incubated at 37C and 0% CO2 for 16 hr. For cytotoxicity assay, 1 uL of CellTiter-Fluor reagent (Promega Corporation, Madison, WI) was added to each well using the FRD and after 30 min incubation at 37C and 0% CO2, The fluorescence intensity was measured using ViewLux plate reader (PerkinElmer, Shelton, CT).
Potency means the concentration at half of the fitted maximal effect.

Structure (SMILES) | Potency | viability change, negative = cytotoxic
O=C(/C=C/c1ccccc1)OCc1ccccc1 | inactive | 
COC(=O)C1=C(C)NC(C)=C(C(=O)OCCN(C)Cc2ccccc2)C1c1cccc([N+](=O)[O-])c1 (stereo not given) | 60.8 µM (active) and inactive | 
C[Si](C)(C)O[Si](C)(C)C | inactive | 
O=C(COc1ccc(Cl)cc1)N1CCN(Cc2ccc3c(c2)OCO3)CC1 |  | -7.12% [at 42.5 µM] (inactive)
O=C(c1ccc(OCCN2CCCCC2)cc1)c1c(-c2ccc(O)cc2)sc2cc(O)ccc12 | 61.2 µM (active) and inactive | 
Nc1ncn([C@@H]2O[C@H](CO)[C@@H](O)[C@H]2O)c(=O)n1 | inactive | 
CCCCC(CC)COP(=O)(OCC(CC)CCCC)OCC(CC)CCCC (stereo not given) | inactive | 
CC(=O)Oc1ccccc1C(=O)Nc1ncc([N+](=O)[O-])s1 | 11.1 µM (active) and 11.9 µM (active) | 
c1ccc2sc(SSN3CCOCC3)nc2c1 | inactive | 
Cc1ncc[nH]1 | inactive | 
O=C1c2cccc(O)c2C(=O)c2c(O)cccc21 | inactive | 
O=C(c1ccccc1)c1ccccc1O | inactive | 
O=CCc1ccccc1 | inactive | 
COc1ccc(OC)c(C(O)CNC(=O)CN)c1 (stereo not given) | inactive | 
O=C=Nc1ccc(Cc2ccc(N=C=O)cc2)cc1 | inactive | 
O=c1oc(=O)c2cc3c(=O)oc(=O)c3cc12 | inactive | 
CC(C)(C)NC(=O)[C@H]1CC[C@H]2[C@@H]3CC[C@H]4NC(=O)C=C[C@]4(C)[C@H]3CC[C@]12C | inactive | 
CCOC(=O)C(C#N)=C(c1ccccc1)c1ccccc1 | inactive | 
CCCCCCCCCC(=O)OC | inactive | 
COC(=O)Nc1nc2ccc(S(=O)c3ccccc3)cc2[nH]1 (stereo not given) | inactive | 

Structure (SMILES) | Potency | viability change, negative = cytotoxic
Cc1cccc(C(=O)O)c1 | inactive | 
c1cc(-c2ccncc2)ccn1 | inactive | 
CN(C)CCN(Cc1cccs1)c1ccccn1 | inactive | 
CCC(C)c1ccccc1O (stereo not given) | inactive | 
CN(C)c1nc(N(C)C)nc(N(C)C)n1 | inactive | 
OCCO | inactive | 
Cc1cccc(N(C)C(=S)Oc2ccc3ccccc3c2)c1 | inactive | 
O=S(=O)(O)c1ccc(O)cc1 | inactive | 
CN(C)C(=N)N=C(N)N | inactive | 
c1cc(N(CC2CO2)CC2CO2)ccc1OCC1CO1 (stereo not given) | inactive | 
C[C@]12CC[C@H]3[C@@H](CCC4=CC(=O)CC[C@@]43C)[C@@H]1CC[C@@H]2C(=O)CO | inactive | 
NNc1ccc(C(=O)O)cc1 | inactive | 
CC(=O)c1ccccn1 | inactive | 
c1ccc2c(c1)Oc1ccccc1S2 | inactive | 
CCCCCCCCCCCO | inactive | 
O=C(O)c1ccccc1Nc1cccc(C(F)(F)F)c1 | inactive | 
Nc1ccc(Cl)cc1Cl | inactive | 
Cc1ccc(C(=O)c2cc(O)c(O)c([N+](=O)[O-])c2)cc1 | 54.5 µM (active) | 
COc1ccc(C(=O)CC(=O)c2ccc(C(C)(C)C)cc2)cc1 | inactive | 
O=CCCCC=O | inactive | 

Source: PubChem BioAssay (Tox21)
